# EPAC2 ag: EPAC2 (human) agonism; AID 720711; EPAC2 activation, biochemical qHTS; response scale: 100% = 6.5 mM cAMP response; actives 0.079% (n = 360,000); Q8WZA2; Potency, µM (top dose mostly 154 µM), without a hit: at the top dose activation, most hits filed as activators; further: nearly all actives have a fitted effect of over 50% in size
#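 Nucleotide exchange monitored as fluorescence drop when BODIPY-GDP leaves Rap1B. Reaction: 100 nM EPAC2, 250 nM RAP1B-BODIPY-GDP, 50 uM GDP, room temperature, kinetic read over 30 min. Activity expressed relative to 6.5 mM cAMP.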
# EPAC1 agonist: activates human EPAC1 exchange factor | EPAC1 agonist qHTS, biochemical assay; response scale: 100% = response to 6.5 mM cAMP | AID 720707 | O95398 | Potency, µM (titrated, usually from 154 µM), for inactives: at the top dose activation, hits mostly activators | actives 0.073% (n = 360,000); further: nearly all actives have a fitted effect of over 60% in size
# Target sequence (O95398 whole entry, looked up): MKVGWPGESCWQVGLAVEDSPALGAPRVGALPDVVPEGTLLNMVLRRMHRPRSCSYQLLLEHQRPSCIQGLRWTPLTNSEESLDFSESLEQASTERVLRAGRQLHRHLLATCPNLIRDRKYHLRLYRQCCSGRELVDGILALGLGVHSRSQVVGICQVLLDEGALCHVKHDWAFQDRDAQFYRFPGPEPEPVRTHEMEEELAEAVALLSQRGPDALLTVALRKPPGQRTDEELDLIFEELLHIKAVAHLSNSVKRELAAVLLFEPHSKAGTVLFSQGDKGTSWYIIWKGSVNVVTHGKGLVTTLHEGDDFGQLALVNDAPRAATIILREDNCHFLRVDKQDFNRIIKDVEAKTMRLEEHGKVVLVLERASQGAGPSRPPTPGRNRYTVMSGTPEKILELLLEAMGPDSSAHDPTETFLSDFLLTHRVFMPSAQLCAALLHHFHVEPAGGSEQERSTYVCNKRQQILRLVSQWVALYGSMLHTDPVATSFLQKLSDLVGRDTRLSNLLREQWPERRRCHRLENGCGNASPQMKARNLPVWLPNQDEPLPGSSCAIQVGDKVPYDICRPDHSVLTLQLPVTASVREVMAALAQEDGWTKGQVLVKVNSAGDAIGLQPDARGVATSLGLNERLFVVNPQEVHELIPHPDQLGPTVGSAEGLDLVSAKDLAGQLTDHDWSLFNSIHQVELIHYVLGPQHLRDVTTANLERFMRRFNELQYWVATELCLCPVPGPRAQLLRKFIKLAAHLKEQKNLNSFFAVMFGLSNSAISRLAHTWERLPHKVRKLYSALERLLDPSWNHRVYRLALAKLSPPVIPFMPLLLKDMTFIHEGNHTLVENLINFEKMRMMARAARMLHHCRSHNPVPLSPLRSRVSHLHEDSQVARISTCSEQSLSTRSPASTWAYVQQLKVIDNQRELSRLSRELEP
#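 EPAC1 100 nM, Rap1B–BODIPY-GDP 250 nM, unlabeled GDP 50 uM; compound titration; 5 min RT; kinetic read ex480/em540 at 5-min intervals ×30 min; data normalized to 6.5 mM cAMP agonist control.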
# USP1 inh: USP1/UAF1 (human) deubiquitinase inhibition. O94782. recombinant USP1/UAF1, Ub-Rhodamine cleavage fluorescence. Potency, µM (top dose mostly 57.1 µM), inactives show at the top dose activity change, negative = inhibition, actives largely listed as inhibitors. actives 0.23% (n = 390,000); further: on the % scale 0 is the no-effect control and ±100 the full control effect; nearly all actives have a fitted effect of over 60% in size
#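 In this screen, compounds sit with the deubiquitinase complex (1nM) for 15 min at room temperature before Ub-Rho is added at 150nM final. Fluorescence rise is then followed for 6 reads every 60 seconds.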
# EPAC2 antag: EPAC2 (human) antagonism. Q8WZA2. EPAC2 GEF exchange of Rap1B-BODIPY-GDP, fluorescence. Potency, µM (doses to about 114 µM), for the others: at the highest dose activity, negative = inhibition, actives largely listed as inhibitors. actives 0.18% (n = 360,000). AID 720708; further: on the % scale 0 is the no-effect control and ±100 the full control effect; nearly all actives have a fitted effect of over 45% in size
# USP2a inh: blocks human ubiquitin-specific protease USP2a; O75604; USP2 core, Ub-CHOP2 coupled fluorogenic reporter, 485/531; Potency, µM (top dose mostly 38.3 µM), for the others: at the top dose activity change, negative = inhibition, usual class: inhibitors; actives 0.01% (n = 330,000); AID 463254;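 further: plate controls were DMSO wells for no effect and full inhibition by NEM control for full effect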
#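 Deubiquitinase activity read as fluorescence (485/531 nm) after Ub-CHOP2 cleavage activates the enterokinase reporter on its substrate; USP2 core 10nM, Ub-CHOP2 and substrate 25nM each, 30min compound preincubation then 60min RT; data normalized to NEM, curves fitted.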
# EPAC1 antagonist: blocks human EPAC1 exchange factor; EPAC1 GEF assay, Rap1b-BODIPY-GDP exchange fluorescence; AID 720709; O95398; Potency, µM (top dose mostly 115 µM), for inactives: top-dose activity change, negative = inhibition, hits mostly inhibitors; actives 0.14% (n = 360,000);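 further: plate controls were vehicle for no effect and positive control for full effect; nearly all actives have a fitted effect of over 50% in size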
# * hit, by the source's call; ? = inconclusive; . = not tested or not shown. The list is not random: actives were taken first. Their share in the collection is about 0.45%. The call rests on the fitted dose curve; in most records, active means well fitted curve in the direction sought with a large enough effect; inconclusive means small, poorly fitted or top-dose-only effect, or another doubt; inactive means no such curve, though single readings can be large; an effect the other way counts as inactive or inconclusive. Potency means the concentration at half of the fitted maximal effect.
SMILES,EPAC2 ag,EPAC1 agonist,USP1 inh,EPAC2 antag,USP2a inh,EPAC1 antagonist
O=c1c(O)c(-c2cccs2)oc2ccc(Cl)cc12,3.9%,-2.3%,25.1µM*,188.5%,?,2.6%
N#CC(C#N)=C1C=C2C=C(N3CCOCC3)CCC2CC1 (stereo not drawn),56.2µM*,?,3.98µM*,78.5%,?,151.9%
COc1ccc(N=C2NC(=O)S/C2=C\c2ccc(N(C)C)cc2)cc1,11.1%,?,25.1µM*,2.9%,-0.8%,-4.4%
Cn1c(O)c(N=NC(=O)c2ccccc2O)c2ccccc21,3.0%,2.2%,-15.5%,-16.3%,-0.3%,31.6µM*
N#CC1=C2SCN(Cc3ccccc3)CN2C(=O)CC1c1cccs1 (stereo not drawn),11.6%,2.6%,15.8µM*,5.8%,-2.1%,-21.7%
O=C(O)CN1C(=O)/C(=C\c2ccccc2OCc2ccccc2)SC1=S,-0.1%,-0.6%,-16.3%,?,.,-13.6%
COc1ccc(OC)c(NC(=O)C(C)Oc2ccc(Br)cc2)c1 (stereo not drawn),5.0%,2.0%,-18.7%,12.6µM*,2.7%,-3.7%
COc1ccc(Cn2c(O)c(/C=N/NC(=O)c3cccnc3)c3ccccc3c2=O)cc1,11.3%,13.3%,31.6µM*,-7.9%,1.2%,-27.1%
COc1cccc(C(=O)NC2CCCC2)c1,9.0%,0.4%,-10.5%,3.1%,3.5%,12.3%
CC(=Cc1ccccc1)C=C1SC(=S)N(CCCC(=O)Nc2ccc(C(=O)O)c(O)c2)C1=O,0.0%,12.4%,.,0.1%,.,50.1µM*
CCN1CCN(C2=CC3=CC(=C(C#N)C#N)CCC3CC2)CC1 (stereo not drawn),25.1µM*,50.1µM*,28.2µM*,433.9%,?,455.3%
O=C1C(N2CCOCC2)=C(n2nnc3ccccc32)C(=O)c2ccccc21,2.1%,0.5%,14.1µM*,-2.0%,-4.1%,-28.1%
CCOc1ccccc1NC(=O)C1CCCN(c2ncnc3onc(-c4ccc(F)cc4)c23)C1 (stereo not drawn),.,.,-13.1%,.,.,.
Nc1cc(N)c(OCC(F)(F)F)cc1OCC(F)(F)F,5.0%,-19.5%,25.1µM*,-5.3%,5.3%,-1.0%
O=[N+]([O-])c1ccc2[nH]c(O)c(N=Nc3ccc(F)cc3)c2c1,8.2%,3.0%,-9.4%,-4.7%,-0.6%,10.9%
CN(C(=O)CSc1nc2ccccc2n1CC(=O)N(C)c1ccc(F)cc1)c1ccccc1,.,.,-9.6%,.,.,.
COc1ccc(-c2nnc3c4ccccc4c(-c4ccccc4)nn23)cc1,.,.,-19.5%,.,.,.
N#Cc1c(/N=C/c2ccco2)sc2c1CCC2,10µM*,2.9%,-16.7%,1.7%,0.8%,7.1%
COC(=O)CCCC1=CC2=CC(=O)C(C)(OC(=O)c3cccs3)C(=O)C2=CN1c1ccc(OC)cc1 (stereo not drawn),3.6%,2.3%,-33.9%,5.2%,0.0%,-3.8%
Cc1ccc(C)c(-n2c3nc(=O)[nH]c(=O)c-3cc3cc([N+](=O)[O-])ccc32)c1,13.0%,4.4%,?,-14.9%,4.0%,56.2µM*
O=C(O)CC(C(=O)O)N1C(=O)/C(=C/C=C/c2ccco2)SC1=S (stereo not drawn),9.5%,15.8%,?,21.8%,?,-25.6%
COc1ccccc1N(C)S(=O)(=O)c1ccc(C(=O)OCC(=O)Nc2cc(C)on2)cc1,4.1%,1.4%,-20.6%,-7.3%,-0.1%,-27.4%
O=C(NCC(O)c1nc2ccccc2[nH]1)c1cc2ccccc2[nH]1 (stereo not drawn),12.3%,7.6%,.,5.9%,.,-1.1%
CCSc1nc(C)cc(C)c1S(=O)(=O)c1ccccc1C,14.8%,7.1%,-13.7%,?,-4.1%,-6.0%
Cc1cc2c(C)nc(N/N=C/c3ccc(F)cc3)nc2o1,10.9%,-19.7%,-18.3%,17.5%,-3.8%,39.8µM*
SMILES,EPAC2 ag,EPAC1 agonist,USP1 inh,EPAC2 antag,USP2a inh,EPAC1 antagonist
CC1(C)C=C2C(=NN(c3ccccc3)C(N)=C2C#N)CO1,16.7%,1.8%,4.47µM*,-18.8%,-0.3%,-10.2%
CC(=O)Oc1oc(-c2ccccc2)nc1C=Nc1ccc(N(C)C)cc1,17.7%,4.1%,25.1µM*,35.2%,8.6%,6.7%
COc1ccc2c(c1)CC(C(=O)N1CCC(C(N)=O)CC1)CO2 (stereo not drawn),.,.,11.4%,.,.,.
O=C(CCN1C(=O)/C(=C/c2cccs2)SC1=S)Nc1ccc(C(=O)O)c(O)c1,4.9%,3.5%,?,-9.8%,1.8%,79.4µM*
CCc1nc2c(OCCOc3ccc(F)cc3)cccn2c1N(C)C(=O)CC(C)C,2.5%,-7.9%,.,-23.9%,.,-1.2%
Cc1ccccc1CNC(=O)CCCn1c(=O)c2cccn2c2ccccc21,.,.,-8.2%,.,.,.
NC(=O)c1cc[n+](CC2=C(C(=O)O)N3C(=O)[C@@H](NC(=O)C(c4ccccc4)S(=O)(=O)[O-])[C@H]3SC2)cc1 (stereo partly drawn),0.5%,9.6%,35.5µM*,54.6%,-0.4%,14.8%
COc1ccc2c(c1)NC(c1ccc(OCC(C)C)cc1)=NC(c1ccncc1)=N2,.,.,-12.9%,.,.,.
O=C(O)c1cc(S(=O)(=O)Nc2cc(Cl)ccc2Oc2ccccc2)ccc1O,-3.9%,-0.3%,-23.6%,39.8µM*,-2.9%,?
CCc1nc2ccc(C(=O)NCCOc3ccc(OC)cc3)cn2c1N(CC)Cc1ccc(OC)c(OC)c1,16.6%,-16.4%,.,12.3%,.,-16.5%
Cc1cc(NS(=O)(=O)c2ccc(NC(=O)COc3ccc(Br)cc3C)cc2)no1,.,.,-19.6%,.,.,.
CC(=O)Nc1sc2c(c1-c1nc3ccccc3s1)CCN(C(C)C)C2,63.1µM*,16.1%,-35.8%,36.4%,?,14.8%
Cc1nn(-c2ccccc2)c(Cl)c1/C=C1\SC(=S)N(CCCCCC(=O)O)C1=O,6.4%,12.2%,?,39.8µM*,-5.1%,-9.3%
CCc1nnc(SC(CC)C(=O)Nc2cccc(OC)c2)c2cc3oc(C)cc3n12 (stereo not drawn),.,.,-18.5%,.,.,.
CCC(C)Oc1nc(C)cc(C)c1S(=O)(=O)c1ccccc1C (stereo not drawn),1.3%,0.9%,-28.8%,-20.5%,-1.7%,-3.6%
O=c1c(O)c(-c2ccccc2)oc2cc(O)cc(O)c12,8.2%,-20.7%,-28.6%,-11.7%,1.1%,-18.8%
